# Source: the supplement of paper PMC8728848
# This is one part of a sample in which the strongest signals are shown more often than they occur.
# What was measured:
# Assay in all cases: glycan array binding signal (z-score within array); higher = stronger binding
# Details in all cases: glycan notation: IUPAC condensed, linker removed
# GalNAc(b1-3)GlcNAc = target: GalNAc(b1-3)GlcNAc
# Outline: (§1)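 From the Consortium for Functional Glycomics database, 3228 arrays were curated, keeping only those whose protein sequence was available. Binding is given as a within-array Z-score averaged across arrays sharing a protein sequence and across linkers. Negative Z-scores can be read as non-binding.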
# GalNAc6S(b1-4)GlcNAc = target: GalNAc6S(b1-4)GlcNAc
# Outline: as §1
# Glc(a1-6)Glc(a1-6)Glc = target: Glc(a1-6)Glc(a1-6)Glc
# Outline: as §1
# [1] = target: GlcNAc(a1-4)Gal(b1-4)GalNAc
# Outline: as §1
# [2] = target: GlcNAc(a1-4)Gal(b1-4)GlcNAc(b1-3)Gal(b1-4)GlcNAc
# Outline: as §1
# [3] = target: GlcNAc(a1-4)Gal(b1-4)GlcNAc(b1-3)Gal(b1-4)[Fuc(a1-3)]GlcNAc(b1-3)Gal(b1-4)[Fuc(a1-3)]GlcNAc
# Outline: as §1
# [4] = target: GlcNAc(b1-3)Gal(b1-4)GlcNAc(b1-2)[GlcNAc(b1-3)Gal(b1-4)GlcNAc(b1-6)]Man(a1-6)[GlcNAc(b1-3)Gal(b1-4)GlcNAc(b1-2)Man(a1-3)]Man(b1-4)GlcNAc(b1-4)GlcNAc
# Outline: as §1
# [5] = target: GlcNAc(b1-3)Gal(b1-4)GlcNAc(b1-3)Gal(b1-4)GlcNAc(b1-2)Man(a1-3)[GlcNAc(b1-3)Gal(b1-4)GlcNAc(b1-3)Gal(b1-4)GlcNAc(b1-2)Man(a1-6)]Man(b1-4)GlcNAc(b1-4)GlcNAc
# Outline: as §1
# [6] = target: GlcNAc(b1-3)Gal(b1-4)GlcNAc(b1-3)Gal(b1-4)GlcNAc(b1-2)[GlcNAc(b1-3)Gal(b1-4)GlcNAc(b1-3)Gal(b1-4)GlcNAc(b1-6)]Man(a1-6)[GlcNAc(b1-3)Gal(b1-4)GlcNAc(b1-3)Gal(b1-4)GlcNAc(b1-2)Man(a1-3)]Man(b1-4)GlcNAc(b1-4)[Fuc(a1-6)]GlcNAc
# Outline: as §1
# [7] = target: GlcNAc(b1-3)Gal(b1-4)GlcNAc(b1-3)Gal(b1-4)GlcNAc(b1-3)Gal(b1-4)GlcNAc(b1-2)[GlcNAc(b1-3)Gal(b1-4)GlcNAc(b1-3)Gal(b1-4)GlcNAc(b1-3)Gal(b1-4)GlcNAc(b1-6)]Man(a1-6)[GlcNAc(b1-3)Gal(b1-4)GlcNAc(b1-3)Gal(b1-4)GlcNAc(b1-3)Gal(b1-4)GlcNAc(b1-2)Man(a1-3)]Man(b1-4)GlcNAc(b1-4)[Fuc(a1-6)]GlcNAc
# Outline: as §1
# [8] = target: GlcNAc6S(b1-3)Gal(b1-4)GlcNAc
# Outline: as §1
# Kdn(a2-3)Gal(b1-3)GalNAc = target: Kdn(a2-3)Gal(b1-3)GalNAc
# Outline: as §1
# [9] = target: Man(a1-2)Man(a1-3)[Man(a1-2)Man(a1-6)]Man
# Outline: as §1
# Neu5Ac(a2-3)Gal(b1-4)Glc = target: Neu5Ac(a2-3)Gal(b1-4)Glc
# Outline: as §1
# [10] = target: Neu5Ac(a2-3)Gal(b1-4)GlcNAc(b1-2)Man(a1-3)[Neu5Ac(a2-3)Gal(b1-4)GlcNAc(b1-2)Man(a1-6)]Man(b1-4)GlcNAc(b1-4)[Fuc(a1-6)]GlcNAc
# Outline: as §1
# [11] = target: Neu5Ac(a2-3)Gal(b1-4)GlcNAc(b1-2)[Neu5Ac(a2-3)Gal(b1-4)GlcNAc(b1-4)]Man(a1-3)[GlcNAc(b1-4)][Neu5Ac(a2-3)Gal(b1-4)GlcNAc(b1-2)[Neu5Ac(a2-3)Gal(b1-4)GlcNAc(b1-6)]Man(a1-6)]Man(b1-4)GlcNAc(b1-4)GlcNAc
# Outline: as §1
# [12] = target: Neu5Ac(a2-3)Gal(b1-4)GlcNAc(b1-3)Gal(b1-4)GlcNAc(b1-3)Gal(b1-4)GlcNAc(b1-2)Man(a1-3)[Neu5Ac(a2-3)Gal(b1-4)GlcNAc(b1-3)Gal(b1-4)GlcNAc(b1-3)Gal(b1-4)GlcNAc(b1-2)Man(a1-6)]GalNAc
# Outline: as §1
# [13] = target: Neu5Ac(a2-3)Gal(b1-4)GlcNAc(b1-6)GalNAc
# Outline: as §1
# [14] = target: Neu5Ac(a2-3)Gal(b1-4)GlcNAc6S
# Outline: as §1
# [15] = target: Neu5Ac(a2-3)Gal(b1-4)[Fuc(a1-3)]GlcNAc(b1-2)Man
# Outline: as §1
# [16] = target: Neu5Ac(a2-6)Gal(b1-4)GlcNAc(b1-3)Gal(b1-4)GlcNAc(b1-2)Man(a1-3)[Neu5Ac(a2-6)Gal(b1-4)GlcNAc(b1-3)Gal(b1-4)GlcNAc(b1-2)Man(a1-6)]GalNAc
# Outline: as §1
# [17] = target: Neu5Ac(a2-6)Gal(b1-4)GlcNAc(b1-3)Gal(b1-4)GlcNAc(b1-3)Gal(b1-4)GlcNAc(b1-2)Man(a1-3)[Neu5Ac(a2-6)Gal(b1-4)GlcNAc(b1-3)Gal(b1-4)GlcNAc(b1-3)Gal(b1-4)GlcNAc(b1-2)Man(a1-6)]GalNAc
# Outline: as §1
# [18] = target: Neu5Ac(a2-6)Gal(b1-4)GlcNAc(b1-6)[Gal(b1-3)]GalNAc
# Outline: as §1
# [19] = target: Neu5Ac(a2-8)Neu5Ac(a2-3)[GalNAc(b1-4)]Gal(b1-4)Glc
# Outline: as §1
# [20] = target: Neu5Ac(a2-8)Neu5Ac(a2-8)Neu5Ac(a2-3)Gal(b1-4)Glc
# Outline: as §1
# [21] = target: Neu5Gc(a2-8)Neu5Ac(a2-3)Gal(b1-4)GlcNAc
# Outline: as §1
binder,measurement,setting,value
TIM1 (protein) ADGIQSVKVGGEAGPSVTLPCHYSGAVTSMCWNRGSCSLFTCQNGIVWTNGTHVTYRKDTRYKLLGDLSRRDVSLTIENTAVSDSGVYCCRVEHRGWFNDMKITVSLEIVPPHHHHHH,glycan array binding signal (z-score),GalNAc(b1-3)GlcNAc,-0.188
same,glycan array binding signal (z-score),GalNAc6S(b1-4)GlcNAc,-0.269
same,glycan array binding signal (z-score),Glc(a1-6)Glc(a1-6)Glc,-0.212
same,glycan array binding signal (z-score),[1],0.413
same,glycan array binding signal (z-score),[2],-0.125
same,glycan array binding signal (z-score),[3],2.32
same,glycan array binding signal (z-score),[4],1.97
same,glycan array binding signal (z-score),[5],5.59
same,glycan array binding signal (z-score),[6],1.97
same,glycan array binding signal (z-score),[7],1.02
same,glycan array binding signal (z-score),[8],-0.142
same,glycan array binding signal (z-score),Kdn(a2-3)Gal(b1-3)GalNAc,0.111
same,glycan array binding signal (z-score),[9],-0.292
same,glycan array binding signal (z-score),Neu5Ac(a2-3)Gal(b1-4)Glc,0.916
same,glycan array binding signal (z-score),[10],-0.132
same,glycan array binding signal (z-score),[11],-0.288
same,glycan array binding signal (z-score),[12],4.84
same,glycan array binding signal (z-score),[13],-0.189
same,glycan array binding signal (z-score),[14],-0.181
same,glycan array binding signal (z-score),[15],-0.204
same,glycan array binding signal (z-score),[16],1.3
same,glycan array binding signal (z-score),[17],5.74
same,glycan array binding signal (z-score),[18],-0.075
same,glycan array binding signal (z-score),[19],-0.183
same,glycan array binding signal (z-score),[20],-0.195
same,glycan array binding signal (z-score),[21],-0.137
